A selection: hits, their analogues and other compounds. The true share with any hit is near 19%.
IL-1B inflam inh: qHTS for Inhibitors of Inflammasome Signaling: IL-1-beta AlphaLISA Primary Screen; THP-1 LPS/ATP IL-1B secretion, AlphaLISA, 16 h; active compounds read low; activity change, % at 57.5 µM; AID 743279, 2014; 360,000 tested, 4.7% active; in the data active means activity change below about -50%; inconclusive means mostly about -30% to -49%; further: on the % scale 0 is the no-effect control and ±100 the full control effect
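THP-1 cells pretreated 1 hr with compounds (up to 57.5 uM final), then stimulated with LPS (250 ng/mL final) plus ATP (1.25 mM final); secreted IL-1B measured by AlphaLISA after 16 hr, decreased signal indicating inhibition.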
DT40 TDP1 CPT: qHTS for Inhibitors of human tyrosyl-DNA phosphodiesterase 1 (TDP1): qHTS in cells in presence of CPT; chicken DT40 Tdp1-/-;hTDP1 cells + 20 nM CPT, ATP luminescence, 48 h; Potency, µM (doses to about 46.2 µM), for inactives: at the highest dose activity change, negative = growth inhibition, most hits filed as inhibitors; 420,000 tested, 12% active; AID 686979, 2013; further: potency means the concentration at half of the fitted maximal effect; on the % scale 0 is the no-effect control and ±100 the full control effect; nearly all actives have a fitted effect of over 55% in size
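Chicken DT40 Tdp1-/- cells stably complemented with human TDP1 were seeded at 400 cells/well in medium containing 20 nM camptothecin, exposed to pin-transferred compounds, and grown at 37 °C for at least 48 hr. Viability was read as ATP luminescence.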
TDP1 inh: qHTS Assay for Inhibitors of Tyrosyl-DNA Phosphodiesterase (TDP1); Tyrosyl-DNA phosphodiesterase 1 (Homo sapiens), Q9NUW8; recombinant TDP1, AlphaScreen DNA substrate cleavage; Potency, µM (top dose mostly 130 µM), for the others: at the highest dose activity change, negative = inhibition, hits mostly inhibitors; 350,000 tested, 0.28% active; AID 485290, 2010; further: potency means the concentration at half of the fitted maximal effect; on the % scale 0 is the no-effect control and ±100 the full control effect; nearly all actives have a fitted effect of over 40% in size
Target sequence (Q9NUW8 whole entry, looked up): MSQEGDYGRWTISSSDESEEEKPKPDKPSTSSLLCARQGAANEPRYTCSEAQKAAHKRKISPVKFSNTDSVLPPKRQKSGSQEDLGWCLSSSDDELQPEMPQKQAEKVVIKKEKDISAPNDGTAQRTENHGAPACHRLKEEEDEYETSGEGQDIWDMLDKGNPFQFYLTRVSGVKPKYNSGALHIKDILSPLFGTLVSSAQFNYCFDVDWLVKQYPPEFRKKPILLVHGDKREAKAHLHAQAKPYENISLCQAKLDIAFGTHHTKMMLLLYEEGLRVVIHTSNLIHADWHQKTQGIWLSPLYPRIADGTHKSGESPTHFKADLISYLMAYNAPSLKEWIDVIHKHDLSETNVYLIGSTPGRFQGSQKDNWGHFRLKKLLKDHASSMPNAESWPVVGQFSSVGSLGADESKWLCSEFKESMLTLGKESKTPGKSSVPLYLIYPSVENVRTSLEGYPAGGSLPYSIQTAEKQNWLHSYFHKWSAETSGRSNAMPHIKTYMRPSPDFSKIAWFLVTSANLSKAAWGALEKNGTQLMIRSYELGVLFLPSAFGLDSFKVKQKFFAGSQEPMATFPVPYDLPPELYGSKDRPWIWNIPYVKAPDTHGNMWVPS
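Compounds were preincubated with Tdp1 (1 nM final) for 15 min at room temperature before substrate (15 nM final) started a 5 min reaction; beads (10 ug/ml final) were then added for 10 min before AlphaScreen detection.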
TDP1 cell noCPT: qHTS for Inhibitors of human tyrosyl-DNA phosphodiesterase 1 (TDP1): qHTS in cells in absence of CPT; DT40 Tdp1-/- hTDP1 cells, no CPT, ATP luminescence, 48 h; Potency, µM (series often up to 46.2 µM), without a hit: top-dose activity change, negative = growth inhibition, most hits filed as inhibitors; 420,000 tested, 15% active; AID 686978, 2013; further: potency means the concentration at half of the fitted maximal effect; on the % scale 0 is the no-effect control and ±100 the full control effect; nearly all actives have a fitted effect of over 55% in size
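Compound effects on proliferation are scored in DT40 Tdp1-/-;hTDP1 cells in the absence of CPT. ATP levels (CellTiter-Glo luminescence) are recorded after a ≥48 hr, 37 °C incubation.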
TGFb inhibitor: qHTS for Inhibitors of TGF-b. HepG2 CAGA-GFP TGF-b/SMAD3 reporter, GFP fluorescence, 18 h; TGF-beta stimulated, 500 pg/mL final. Potency, µM (top dose mostly 46.1 µM), for the others: at the highest dose activity, negative = inhibition, usual class: inhibitors. 410,000 tested, 1.2% active; further: potency means the concentration at half of the fitted maximal effect; on the % scale 0 is the no-effect control and ±100 the full control effect; nearly all actives have a fitted effect of over 65% in size
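HEPG2 CAGA-GFP reporter cells (1000/well, DMEM with 1% FBS) received compounds, then recombinant TGF-beta at 500 pg/mL final for 18 hours at 37 degrees C. Per-cell GFP summed per well was normalised to unstimulated and stimulated DMSO controls before curve fitting.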
HepG2 tox: qHTS for Inhibitors of TGF-b: Cytotox Counterscreen; Potency, µM (titrated, usually from 46.1 µM), for inactives: at the top dose activity change, negative = cytotoxicity, hits mostly cytotoxic; 410,000 tested, 0.76% active; HepG2 CAGA-GFP viability, ATP luminescence, 18 h; further: potency means the concentration at half of the fitted maximal effect
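CellTiter-Glo luminescence gave cytotoxicity after 18 hours at 37 degrees C. The cells were HepG2 CAGA-GFP in 1% FBS DMEM, stimulated with 500 pg/mL TGF-beta after compound addition. %Activity was normalised to no-cell wells (complete cell-killing) and DMSO (no toxicity), and curves were fitted and classified.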
* hit, by the source's call; [ ] = another dose, or the depositor's remark. Unless noted, the call rests on the fitted dose curve; in most records, active means well fitted curve in the direction sought with a large enough effect; inconclusive means small, poorly fitted or top-dose-only effect, or another doubt; inactive means no such curve, though single readings can be large; an effect the other way counts as inactive or inconclusive.

What do the screens show for `CCOc1ccc(NC(=O)CN2CCN(c3ccc(Cl)cc3)CC2)cc1`?
DT40 TDP1 CPT: inconclusive; TDP1 inh: -1%; TDP1 cell noCPT: inconclusive; TGFb inhibitor: inconclusive; HepG2 tox: -20%

How did CCOC(=O)c1c(N)sc(N)c1C(=O)OCC do in these assays?
IL-1B inflam inh: -71*; DT40 TDP1 CPT: 4.6µM*; TDP1 inh: 5%; TDP1 cell noCPT: 5.2µM*; TGFb inhibitor: -19%; HepG2 tox: -37%

Results for CS(=O)(=O)c1nc(S(=O)(=O)c2ccc(Cl)cc2)c(NCCN2CCOCC2)s1 ?
IL-1B inflam inh: -52*; DT40 TDP1 CPT: -11%; TDP1 inh: 2%; TDP1 cell noCPT: 20%; TGFb inhibitor: -1%; HepG2 tox: -2%

Results for COc1ccc(-c2nn(-c3ccccc3)cc2/C=N/O)cc1OC ?
IL-1B inflam inh: -11; DT40 TDP1 CPT: inconclusive; TDP1 cell noCPT: 26µM*; TGFb inhibitor: -14%; HepG2 tox: -43%

Results for CC1CCCN(C(=O)CN(c2ccccc2)S(=O)(=O)c2ccc(F)cc2)C1 (stereo not given) ?
IL-1B inflam inh: -3; DT40 TDP1 CPT: 6%; TDP1 inh: 2%; TDP1 cell noCPT: -21%; TGFb inhibitor: -17%; HepG2 tox: -12%

How did CCOc1ccc(OCC(=O)N2CCOCC2)cc1 do in these assays?
IL-1B inflam inh: -3; DT40 TDP1 CPT: 2%; TDP1 inh: 5%; TDP1 cell noCPT: 3%; TGFb inhibitor: 22%; HepG2 tox: 3%

What do the screens show for `COc1ccccc1CNC(=O)CSc1nc2nc(C)c(Cc3ccccc3C)c(C)n2n1`?
DT40 TDP1 CPT: 15µM*; TDP1 inh: 3%; TDP1 cell noCPT: 5.2µM*; TGFb inhibitor: -7%; HepG2 tox: -27%

What do the screens show for `C/C(CCN1CCCc2nc(C)c(C)cc21)=N\O[C@@H](C)c1cn([C@@H]2COC[C@@H]2O)nn1`?
TDP1 inh: 11%[21 µM]

What do the screens show for `Cc1cc(C)c(S(=O)(=O)N2CCOC2CNC(=O)C(=O)NCCCn2ccnc2)c(C)c1` (stereo not given)?
IL-1B inflam inh: -17; DT40 TDP1 CPT: -13%; TDP1 inh: 1%; TDP1 cell noCPT: -3%; TGFb inhibitor: -1%; HepG2 tox: -6%

What do the screens show for `CCN(CC)C(=S)SSC(=S)N(CC)CC`?
IL-1B inflam inh: -110*; DT40 TDP1 CPT: 0.021µM*; TDP1 inh: 12%[56.1 µM]; TDP1 cell noCPT: 0.15µM*; TGFb inhibitor: inconclusive; HepG2 tox: -56%

How did O=c1c2ccccc2nc(/C=C/c2cccc([N+](=O)[O-])c2)n1CCCO do in these assays?
IL-1B inflam inh: 0; DT40 TDP1 CPT: -28%; TDP1 cell noCPT: inconclusive; TGFb inhibitor: 0%; HepG2 tox: -24%

What do the screens show for `Nc1nonc1N/N=C/c1c(O)ccc2ccccc12`?
IL-1B inflam inh: -59*; DT40 TDP1 CPT: 32%; TDP1 inh: 5%; TDP1 cell noCPT: -54%; TGFb inhibitor: inconclusive; HepG2 tox: -27%

How did O=C(N/C(=C/c1cccc(Br)c1)c1nc(=S)[nH][nH]1)c1ccccc1 do in these assays?
IL-1B inflam inh: -100*; DT40 TDP1 CPT: inconclusive; TDP1 inh: 5%; TDP1 cell noCPT: inconclusive; TGFb inhibitor: inconclusive; HepG2 tox: -29%

What do the screens show for `COc1cccc(CC2(CO)CCN(Cc3ccc(NC(C)=O)cc3)CC2)c1`?
IL-1B inflam inh: 15; DT40 TDP1 CPT: 1%; TDP1 inh: 1%; TDP1 cell noCPT: -16%; TGFb inhibitor: 4%; HepG2 tox: -24%

Results for Cc1cc(C)cc(NC(=O)Nc2cccs2)c1 ?
DT40 TDP1 CPT: inconclusive; TDP1 inh: 3%; TDP1 cell noCPT: inconclusive; HepG2 tox: -37%

Results for Nc1ccc(/C=C/c2nccc3ccccc23)cc1 ?
DT40 TDP1 CPT: inconclusive; TDP1 cell noCPT: inconclusive; TGFb inhibitor: -13%; HepG2 tox: -47%

What do the screens show for `S=C(NCCCN1CCN(CCCNC(=S)NC2CCCCC2)CC1)NC1CCCCC1`?
IL-1B inflam inh: -15; DT40 TDP1 CPT: 15µM*; TDP1 cell noCPT: 15µM*; TGFb inhibitor: 26%; HepG2 tox: 7%

Results for CCOC(=O)c1c(CN2CCN(C)CC2)oc2ccc(OC)cc12 ?
IL-1B inflam inh: inconclusive; DT40 TDP1 CPT: -1%; TDP1 inh: 7%; TDP1 cell noCPT: -5%; TGFb inhibitor: 16%; HepG2 tox: -21%

What do the screens show for `CC(C)c1ccc(-c2nc(C(N)=O)c3c(n2)n(-c2ccc4c(c2)OCO4)c(=O)n3C)cc1`?
TDP1 inh: 5%; TGFb inhibitor: -2%; HepG2 tox: 0%

How did CC(C)(C)C1CCc2sc(-c3nnc(CCl)o3)cc2C1 (stereo not given) do in these assays?
IL-1B inflam inh: inconclusive; DT40 TDP1 CPT: inconclusive; TDP1 inh: 7%; TDP1 cell noCPT: inconclusive; TGFb inhibitor: 17%; HepG2 tox: -16%

How did OC[C@H]1O[C@@](CO)(O[C@H]2O[C@H](CO)[C@@H](O)[C@H](O)[C@H]2O)[C@@H](O)[C@@H]1O do in these assays?
DT40 TDP1 CPT: 6%; TDP1 inh: 5%; TDP1 cell noCPT: 0%

Results for CC(=O)N1CCc2cc(S(=O)(=O)NC(Cc3ccccc3)C(=O)Nc3ccc(C)cc3C)ccc21 (stereo not given) ?
DT40 TDP1 CPT: inconclusive; TDP1 inh: 0%; TDP1 cell noCPT: -7%; TGFb inhibitor: inconclusive; HepG2 tox: -10%

What do the screens show for `c1ccc(OCc2nn3c(Cn4cnc5ccccc54)nnc3s2)cc1`?
IL-1B inflam inh: 17; DT40 TDP1 CPT: 16µM*; TDP1 inh: 0%; TDP1 cell noCPT: inconclusive; TGFb inhibitor: 3%; HepG2 tox: 0%

What do the screens show for `COc1ccc2cc(-c3cc(C(=O)O)c4ccccc4n3)ccc2c1`?
IL-1B inflam inh: 28; DT40 TDP1 CPT: inconclusive; TDP1 inh: 0%; TDP1 cell noCPT: inconclusive; TGFb inhibitor: -3%; HepG2 tox: -57%

From PubChem BioAssay
